Data from PubChem BioAssay (NCATS).
Inconclusive results are not listed. Calls of active or inactive are those of the source. The call rests on the fitted dose curve; in most records, active means well fitted curve in the direction sought with a large enough effect; inconclusive means small, poorly fitted or top-dose-only effect, or another doubt; inactive means no such curve, though single readings can be large; an effect the other way counts as inactive or inconclusive.

Key:
CRL-7250 = normal cell line; experiment: Cytotoxic Profiling of Annotated Libraries Using Quantitative High-Throughput Screening (AID 1296008); details: Five cell lines viability, CellTiter-Glo ATP luminescence, 48-72 h; max response: stronger effect = lower value; further: nearly all actives have a fitted effect of over 60% in size; on max response: on the % scale 0 is the no-effect control and ±100 the full control effect
How it was run: (§1)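 Cells exposed to compounds for 48 or 72 hr at 37 degrees Celsius. Viability read as ATP-coupled luminescence with CellTiter-Glo after 10 min at room temperature.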

HEK293 = experiment: as above; details: Five cell lines viability, CellTiter-Glo ATP luminescence, 48-72 h; max response: stronger effect = lower value
How it was run: as §1

HaCat [1] = experiment: as above; details: Five cell lines viability, CellTiter-Glo ATP luminescence, 48-72 h; max response: stronger effect = lower value
How it was run: as §1

KB-3-1 = experiment: as above; details: Five cell lines viability, CellTiter-Glo ATP luminescence, 48-72 h; max response: stronger effect = lower value
How it was run: as §1

NIH3T3 [2] = experiment: as above; details: Five cell lines viability, CellTiter-Glo ATP luminescence, 48-72 h; max response: stronger effect = lower value
How it was run: as §1

HACAT [3] = experiment: qHTS assay to identify novel small-molecules to repurpose for Merkel cell carcinoma treatment (AID 1296009); details: MCC and control cell lines, CellTiter-Glo viability, 72 h; at 44.8 µM (top of the series) unless noted; further: nearly all actives have a fitted effect of over 60% in size
How it was run: (§2)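 Cells were treated for 72 hr at 37 degree celsius with compounds in 8- or 11-point dose response. Viability was read by CellTiter-Glo luminescence, normalized to no-cell (cytotoxicity) and DMSO controls.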

NIH3T3 [4] = experiment: as above; details: MCC and control cell lines, CellTiter-Glo viability, 72 h; at 44.8 µM (top of the series) unless noted
How it was run: as §2

C33A = experiment: Primary qHTS to identify gynecologic anti-cancer compounds using libraries of approved drugs and bioactive compounds (AID 1345084); details: Gynecologic cancer cell panel viability, ATPlite luminescence, 48 h; series mostly up to 57.5 µM; further: on the % scale 0 is the no-effect control and ±100 the full control effect; nearly all actives have a fitted effect of over 55% in size
How it was run: (§3)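 Cells, 1,000 per well, plated 16 h, then exposed 48 h at 37 C to compounds. Viability by ATPlite luminescence after 15 min at room temperature.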

CAOV3 = experiment: as above; details: Gynecologic cancer cell panel viability, ATPlite luminescence, 48 h; series mostly up to 57.5 µM
How it was run: as §3

CASKI = experiment: as above; details: Gynecologic cancer cell panel viability, ATPlite luminescence, 48 h; series mostly up to 57.5 µM
How it was run: as §3

Es-2 = experiment: as above; details: Gynecologic cancer cell panel viability, ATPlite luminescence, 48 h; series mostly up to 57.5 µM
How it was run: as §3

HeLa = experiment: as above; details: Gynecologic cancer cell panel viability, ATPlite luminescence, 48 h; series mostly up to 57.5 µM
How it was run: as §3

Hek293T = experiment: as above; details: Gynecologic cancer cell panel viability, ATPlite luminescence, 48 h, control line for the selectivity index; series mostly up to 57.5 µM
How it was run: as §3

JEG-3 = experiment: as above; details: Gynecologic cancer cell panel viability, ATPlite luminescence, 48 h; series mostly up to 57.5 µM
How it was run: as §3

CC1C(=O)OCC2=CC[N+]3([O-])CCC(OC(=O)C(C)(O)C1(C)O)C23 (centres undefined)
inactive: max response (CRL-7250) 2.6% | max response (HEK293) 3.51% | outcome (HaCat [1]) | max response (KB-3-1) 7.03% | outcome (NIH3T3 [2]) | outcome (HACAT [3]) | outcome (NIH3T3 [4]) | Potency (C33A) | Potency (CAOV3) | outcome (CASKI) | Potency (Es-2) | Potency (HeLa) | Potency (Hek293T) | Potency (JEG-3)

COC(=O)C1=COC(O[C@@H]2O[C@H](CO)[C@@H](O)[C@H](O)[C@H]2O)/C(=C\COC(=O)/C=C/c2ccccc2)C1CC(=O)OCCc1ccc(O)cc1 (some centres undefined)
inactive: max response (CRL-7250) -7.39% | max response (HEK293) -5.04% | outcome (HaCat [1]) | outcome (KB-3-1) | outcome (NIH3T3 [2]) | outcome (HACAT [3]) inactive [at 17.4 µM] | outcome (NIH3T3 [4]) inactive [at 17.4 µM] | Potency (C33A) | Potency (CAOV3) | outcome (CASKI) | Potency (Es-2) | Potency (HeLa) | Potency (Hek293T) | Potency (JEG-3)

NC(=O)[C@@H]1CC[C@H](c2ccc(OCc3ccccc3F)cc2)N1
inactive: max response (CRL-7250) -6.02% | max response (HEK293) 2.17% | outcome (HaCat [1]) | max response (KB-3-1) -8.37% | outcome (NIH3T3 [2]) | outcome (HACAT [3]) | outcome (NIH3T3 [4]) | Potency (C33A) | Potency (CAOV3) | outcome (CASKI) | Potency (Es-2) | Potency (HeLa) | Potency (Hek293T) | Potency (JEG-3)

C[C@@H]1CC2OC(=O)C3=C2C(CCC3O)[C@@]12C[C@@H](c1ccoc1)OC2=O (some centres undefined)
inactive: max response (CRL-7250) -0.741% | max response (HEK293) 2.79% | outcome (HaCat [1]) | outcome (KB-3-1) | outcome (NIH3T3 [2]) | outcome (HACAT [3]) | outcome (NIH3T3 [4]) | Potency (C33A) | Potency (CAOV3) | outcome (CASKI) | Potency (Es-2) | Potency (HeLa) | Potency (Hek293T) | Potency (JEG-3)

OC[C@H]1O[C@@H](OCc2ccccc2)[C@H](O)[C@@H](O)[C@@H]1O
inactive: max response (CRL-7250) 0.468% | max response (HEK293) -5.26% | outcome (HaCat [1]) | max response (KB-3-1) 1.59% | outcome (NIH3T3 [2]) | outcome (HACAT [3]) | outcome (NIH3T3 [4]) | Potency (C33A) | Potency (CAOV3) | outcome (CASKI) | Potency (Es-2) | Potency (HeLa) | Potency (Hek293T) | Potency (JEG-3)

CCCc1[nH]nc2c1C(c1cc(Cl)cc(Cl)c1O)C(C#N)=C(N)O2 (centres undefined)
inactive: max response (CRL-7250) -0.63% | max response (HEK293) -17.1% | outcome (HaCat [1]) | outcome (KB-3-1) | outcome (NIH3T3 [2]) | outcome (HACAT [3]) | outcome (NIH3T3 [4]) | Potency (C33A) | Potency (CAOV3) | outcome (CASKI) | Potency (Es-2) | Potency (HeLa) | Potency (Hek293T) | Potency (JEG-3)

C[C@@H]1O[C@@H](O[C@H]2[C@H](OC(=O)[C@]34CCC(C)(C)C[C@H]3C3=CCC5[C@@]6(C)C[C@@H](O)[C@@H](O)[C@@](C)(CO)C6[C@H](O)C[C@@]5(C)[C@]3(C)CC4)OC[C@H](O)[C@@H]2O)[C@H](O)[C@H](O)[C@H]1O[C@@H]1OC[C@@H](O)[C@H](O[C@H]2O[C@H](C)[C@@H](O)[C@H](O)[C@@H]2O)[C@H]1O (some centres undefined)
inactive: max response (CRL-7250) 1.4% | max response (HEK293) -0.607% | outcome (HaCat [1]) | max response (KB-3-1) 8.34% | outcome (NIH3T3 [2]) | outcome (HACAT [3]) inactive [at 9.27 µM] | outcome (NIH3T3 [4]) inactive [at 9.27 µM] | activity change, negative = cytotoxicity (C33A) -5.04% [at 11.6 µM] | activity change, negative = cytotoxicity (CAOV3) 7.19% [at 11.6 µM] | activity change, negative = cytotoxicity (CASKI) 15.8% [at 11.6 µM] | activity change, negative = cytotoxicity (Es-2) 6.09% [at 11.6 µM] | activity change, negative = cytotoxicity (HeLa) 13.1% [at 11.6 µM] | activity change, negative = cytotoxicity (Hek293T) -1.53% [at 11.6 µM] | activity change, negative = cytotoxicity (JEG-3) 3.24% [at 11.6 µM]

C/C=C1/[C@H](O[C@@H]2O[C@H](CO)[C@@H](O)[C@H](O)[C@H]2O)OC=C(C(=O)OC)[C@H]1CC(=O)OCCc1ccc(O)c(O)c1
inactive: max response (CRL-7250) -12.9% | max response (HEK293) -8.69% | outcome (HaCat [1]) | max response (KB-3-1) 4.42% | outcome (NIH3T3 [2]) | outcome (HACAT [3]) inactive [at 17.4 µM] | outcome (NIH3T3 [4]) inactive [at 17.4 µM] | Potency (C33A) | Potency (CAOV3) | outcome (CASKI) | Potency (Es-2) | Potency (HeLa) | Potency (Hek293T) | Potency (JEG-3)

C=C1C(O)C(O)C2(CC3C(C)=CCC4C(C)(C(=O)O)CCCC34C)OC2C1O (centres undefined)
inactive: max response (CRL-7250) -4.59% | max response (HEK293) 1.46% | outcome (HaCat [1]) | max response (KB-3-1) 2.87% | outcome (NIH3T3 [2]) | outcome (HACAT [3]) | outcome (NIH3T3 [4]) | Potency (C33A) | Potency (CAOV3) | outcome (CASKI) | Potency (Es-2) | Potency (HeLa) | Potency (Hek293T) | Potency (JEG-3)

C[C@]1(OC(=O)/C=C/c2ccccc2)C[C@@H](O)[C@]2(O)C=CO[C@@H](O[C@@H]3O[C@H](CO)[C@@H](O)[C@H](O)[C@H]3O)[C@@H]21
inactive: max response (CRL-7250) -4.65% | max response (HEK293) 3.08% | outcome (HaCat [1]) | max response (KB-3-1) 8.76% | outcome (NIH3T3 [2]) | outcome (HACAT [3]) inactive [at 17.4 µM] | outcome (NIH3T3 [4]) inactive [at 17.4 µM] | Potency (C33A) | Potency (CAOV3) | outcome (CASKI) | Potency (Es-2) | Potency (HeLa) | Potency (Hek293T) | Potency (JEG-3)

NC[C@@H]1O[C@@H](O[C@@H]2[C@@H](O[C@@H]3O[C@H](CO)[C@@H](O)[C@H]3O)[C@H](O)[C@@H](N)C[C@H]2N)[C@@H](N)[C@H](O)[C@H]1O
inactive: outcome (CRL-7250) | max response (HEK293) -4.01% | outcome (HaCat [1]) | outcome (KB-3-1) | outcome (NIH3T3 [2]) | outcome (HACAT [3]) inactive [at 9.27 µM] | outcome (NIH3T3 [4]) inactive [at 9.27 µM] | activity change, negative = cytotoxicity (C33A) 8.18% [at 11.6 µM] | activity change, negative = cytotoxicity (CAOV3) 0.692% [at 11.6 µM] | activity change, negative = cytotoxicity (CASKI) 0.509% [at 11.6 µM] | activity change, negative = cytotoxicity (Es-2) 6.5% [at 11.6 µM] | activity change, negative = cytotoxicity (HeLa) 15.1% [at 11.6 µM] | activity change, negative = cytotoxicity (Hek293T) 17.2% [at 11.6 µM] | activity change, negative = cytotoxicity (JEG-3) 7.01% [at 11.6 µM]
